Laboratory results: PubChem BioAssay
Activity calls are given as the source filed them.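 The calls were made as follows, unless noted: active = compound whose remaining NAD level is above about 45 nM (limit read from the data); inactive = the rest.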

biological target: NAD(+) hydrolase SARM1 (Homo sapiens) (UniProt Q6SZW1); experiment: blocking NAD cleavage by SARM1 SAM-TIR – cell lysate, NAD-Glo luminescence (AID 1508614); conditions: SAM-TIR HEK293T lysate NADase, at 1 µM, active compounds read high;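 also: higher remaining NAD means stronger inhibition of SARM1 NADase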
Sequence (Q6SZW1 whole entry, looked up): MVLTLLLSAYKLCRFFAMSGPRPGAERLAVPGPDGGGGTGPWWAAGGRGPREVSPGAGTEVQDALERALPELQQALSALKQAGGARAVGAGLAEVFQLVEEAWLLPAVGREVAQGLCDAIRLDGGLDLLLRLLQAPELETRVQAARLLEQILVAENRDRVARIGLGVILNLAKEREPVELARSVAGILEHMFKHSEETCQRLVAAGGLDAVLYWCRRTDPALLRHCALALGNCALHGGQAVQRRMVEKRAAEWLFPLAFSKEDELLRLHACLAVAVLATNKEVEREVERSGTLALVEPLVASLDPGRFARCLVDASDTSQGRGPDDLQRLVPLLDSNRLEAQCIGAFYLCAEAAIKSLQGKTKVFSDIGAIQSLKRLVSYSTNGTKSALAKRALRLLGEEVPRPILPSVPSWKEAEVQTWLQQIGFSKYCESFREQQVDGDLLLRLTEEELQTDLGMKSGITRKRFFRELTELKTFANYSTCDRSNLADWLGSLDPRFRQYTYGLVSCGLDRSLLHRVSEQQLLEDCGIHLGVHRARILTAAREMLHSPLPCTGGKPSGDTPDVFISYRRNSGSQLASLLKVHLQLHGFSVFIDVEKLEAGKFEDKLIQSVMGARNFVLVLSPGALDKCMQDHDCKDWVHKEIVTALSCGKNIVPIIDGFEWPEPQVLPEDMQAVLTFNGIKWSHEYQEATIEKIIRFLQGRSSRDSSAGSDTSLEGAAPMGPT

| SMILES | remaining NAD |
| --- | --- |
| CCC(=O)c1ccc(O)cc1 | 10 nM (inactive) |
| FCOC(C(F)(F)F)C(F)(F)F | 10 nM (inactive) |
| OC[C@@H](O)[C@@H](O[C@@H]1O[C@H](CO)[C@H](O)[C@H](O)[C@H]1O)[C@H](O)[C@@H](O)CO | 10 nM (inactive) |
| O=C(O)CCc1nc2ccccc2[nH]1 | 10 nM (inactive) |
| O=C1CC[C@@H](C(=O)O)N1 | 10 nM (inactive) |
| O=C(O)c1ccc[n+]([O-])c1 | 10 nM (inactive) |
| C1CCN2C[C@@H]3C[C@@H](CN4CCCC[C@@H]34)[C@H]2C1 | 10 nM (inactive) |
| O=C1[O][Bi][O]c2ccccc21 | 52 nM (active) |
| OCc1ccccn1 | 10 nM (inactive) |

biological target: Mitogen-activated protein kinase 7 (Homo sapiens) (UniProt Q13164); experiment: Gal4-ERK5 driven luciferase induction – cell-based, HTS, primary screen (AID 1508626;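 active = luciferase signal above three times the same-plate solvent-only control wells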;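 also: luciferase driven by Gal4-ERK5 fusion binding five Gal4 sites before minimal TATA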); conditions: HeLa Gal4-ERK5 transactivation, 18 h, at 5 µM, active compounds read high
Sequence (Q13164 whole entry, looked up, the tested form may be a part): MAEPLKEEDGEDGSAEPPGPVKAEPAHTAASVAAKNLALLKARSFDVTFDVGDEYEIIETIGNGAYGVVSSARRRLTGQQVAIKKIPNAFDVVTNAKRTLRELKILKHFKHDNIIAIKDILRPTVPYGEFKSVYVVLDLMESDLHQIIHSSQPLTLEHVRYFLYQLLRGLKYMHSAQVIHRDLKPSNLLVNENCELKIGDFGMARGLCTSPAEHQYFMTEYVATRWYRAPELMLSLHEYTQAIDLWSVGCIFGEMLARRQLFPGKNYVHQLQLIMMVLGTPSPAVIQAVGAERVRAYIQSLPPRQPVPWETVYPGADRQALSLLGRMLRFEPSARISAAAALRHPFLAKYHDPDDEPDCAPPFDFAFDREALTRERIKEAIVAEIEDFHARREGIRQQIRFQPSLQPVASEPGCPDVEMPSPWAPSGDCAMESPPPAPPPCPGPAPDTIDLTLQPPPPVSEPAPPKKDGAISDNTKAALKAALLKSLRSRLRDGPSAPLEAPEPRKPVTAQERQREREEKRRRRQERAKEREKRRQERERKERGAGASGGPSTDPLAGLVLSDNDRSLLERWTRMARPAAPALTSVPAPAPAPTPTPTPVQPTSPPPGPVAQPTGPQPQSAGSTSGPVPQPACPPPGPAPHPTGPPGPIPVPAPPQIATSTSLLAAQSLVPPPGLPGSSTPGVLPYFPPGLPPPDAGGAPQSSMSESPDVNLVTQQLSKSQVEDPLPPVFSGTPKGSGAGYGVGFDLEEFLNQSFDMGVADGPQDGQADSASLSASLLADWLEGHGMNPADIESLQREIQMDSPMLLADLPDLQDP

| SMILES | luciferase signal |
| --- | --- |
| OC[C@@H](O)[C@@H](O[C@@H]1O[C@H](CO)[C@H](O)[C@H](O)[C@H]1O)[C@H](O)[C@@H](O)CO | 56 AU (inactive) |
| C1CCN2C[C@@H]3C[C@@H](CN4CCCC[C@@H]34)[C@H]2C1 | 60 AU (inactive) |
| O=C1[O][Bi][O]c2ccccc21 | 60 AU (inactive) |
